The values that follow come from PubChem BioAssay AID1851 (National Center for Advancing Translational Sciences (NCATS), 2009).

Out of some 16,000 compounds screened, about 5,100 (32%) were called active. Roughly 25% stayed inconclusive and do not appear here. Some of the results follow. Values without a mark were called inactive. Calls come from the whole dose curve; as a rule, active = well fitted curve in the direction sought with a large enough effect; inconclusive = small, poorly fitted or top-dose-only effect, or effect the other way; inactive = no such curve, though single readings can be large or run the other way.

The AC50 is the midpoint of the concentration-response curve, whichever way the signal moves.
% is set by controls: 0 for no effect and ±100 for the full control effect.

The target of the experiment is Cytochrome P450 3A4 (Homo sapiens) (UniProt P08684). Description: Cytochrome panel assay with activity outcomes. The conditions noted are these: recombinant CYP, pro-luciferin dealkylation, luminescence, p450-cyp3a4; series mostly up to 57.1 µM; activity, negative = inhibition: at the top concentration.
Chain of Cytochrome P450 3A4 (Homo sapiens) (P08684 whole entry, looked up): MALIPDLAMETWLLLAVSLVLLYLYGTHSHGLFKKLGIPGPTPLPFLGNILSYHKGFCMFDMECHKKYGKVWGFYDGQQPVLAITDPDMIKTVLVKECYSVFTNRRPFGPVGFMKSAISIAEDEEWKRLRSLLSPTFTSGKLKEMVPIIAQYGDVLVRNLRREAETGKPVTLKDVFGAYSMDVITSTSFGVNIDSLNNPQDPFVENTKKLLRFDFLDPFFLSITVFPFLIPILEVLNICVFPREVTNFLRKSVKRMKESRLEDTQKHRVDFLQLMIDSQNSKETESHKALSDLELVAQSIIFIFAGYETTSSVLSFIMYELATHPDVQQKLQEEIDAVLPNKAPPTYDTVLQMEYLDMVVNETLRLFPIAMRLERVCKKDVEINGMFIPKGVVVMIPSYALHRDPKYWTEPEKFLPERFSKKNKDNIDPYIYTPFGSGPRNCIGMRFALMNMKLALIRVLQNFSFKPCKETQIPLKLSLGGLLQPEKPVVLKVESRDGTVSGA
Consider `Cc1ccc(C(=O)NC2CCCCC2)cc1`, for which the “activity, negative = inhibition” value was -27.2%.
Take `COc1ccccc1CN1CCCC2(CCN(C(=O)c3cnccn3)CC2)C1`: the AC50 is 15.8 µM (active).
`COc1ccc(NC(C)=O)cc1NC(=O)CN1CCN(C2c3ccccc3-c3ccccc32)CC1`: the AC50 was 10 µM (active).
Take `O=c1[nH]cc(CS(=O)(=O)Cc2c[nH]c(=O)[nH]c2=O)c(=O)[nH]1`: the activity, negative = inhibition was -10.9% [at 11.4 µM].
In the case of `O=C(Cn1ccc(=O)[nH]c1=O)Nc1ccc(C(=O)O)c(O)c1`, the activity, negative = inhibition is -4.95% [at 11.4 µM].
In the case of `FC(F)(F)c1nnc(-c2ccccc2)nc1Sc1ccccc1`, the “activity, negative = inhibition” value was -29.6%.
Turning to `CCOC(=O)C[n+]1c(C)sc2ccc(OC)cc21`, the AC50 was 3.55 µM (active).
For `CC(=O)N1CCC2(CCCN(c3ncccn3)C2)CC1`, the “activity, negative = inhibition” value is 5.39%.
Consider `CCCOc1ccc(N2C(=O)CC(S/C(N)=N/N=C(\C)c3cccs3)C2=O)cc1` (configuration not stated), for which the activity, negative = inhibition was 7.2% [at 2.29 µM].
Take `Nc1ncnc2c1nc(-c1ccccc1)n2[C@H]1O[C@@H](CO)[C@@H](O)[C@H]1O`: the activity, negative = inhibition is -3.38% [at 11.4 µM].
Take `CCCCCCCCCCCCC/C=C\[C@@H](O)[C@@H](N)CO`: the “activity, negative = inhibition” value was -9.6%.
For the compound `CO[C@@H]1COC(=O)[C@H]2CCCN2C(=O)C/C=C\[C@@H](C)[C@H](OC)COC(=O)[C@H]2CCCN2C(=O)C/C=C\[C@H]1C`, the “activity, negative = inhibition” value was -3.39% [at 11.4 µM].
As to `c1ccc(Nc2ncncc2-c2ccc3c(c2)OCO3)cc1`, the AC50 was 0.794 µM (active).
For the compound `COc1cc(OC)c2c(c1)C(=O)c1cc(OC)cc(OC)c1C2=O`, the AC50 is 3.55 µM (active).
With `O=C(CSc1nnc(-c2ccccn2)n1Cc1ccco1)Nc1ccc2c(c1)OCO2`, the AC50 was 0.891 µM (active).
`Cc1cccc(N(C)S(=O)(=O)c2ccc3[nH]c(=O)c(=O)[nH]c3c2)c1`: the AC50 is 14.1 µM (active).
As for `COC(=O)Cn1c(=N)n(CCN2CCCCC2)c2ccccc21`, the “activity, negative = inhibition” value is 1.03%.
Same read-out and setting: then `CN1CCN(c2ccc([N+](=O)[O-])cc2NC(=O)c2ccccc2Cl)CC1`, with 13%.
On to `O=C(NC1CCCCCC1)c1cccs1`, for which the AC50 is 14.1 µM (active).
Still for that read-out and setting: then `Cc1nn(C(C)C(=O)Nc2ccc(Cl)cn2)c(C)c1[N+](=O)[O-]` (configuration not stated), with 15.8 µM (active); and `CC(C)(Sc1ccc(CCN(CCCCC2CCCCC2)C(=O)NC2CCCCC2)cc1)C(=O)O`, with 3.98 µM (active).
As to `Cc1ccc(-c2csc(C(C#N)=C3CCCC3)n2)cc1`, the AC50 is 20 µM (active).
Consider `COCCn1c(=O)c(-c2cccs2)nc2cnc(OC)nc21`, for which the AC50 was 10 µM (active).
In the case of `N#CCCn1c(=O)c(CCc2ccccc2)nc2cnc(Oc3cccc(Cl)c3)nc21`, the AC50 is 0.794 µM (active).
Turning to `COc1cccc(-c2nccc(NCc3ccccc3)n2)c1`, the AC50 is 3.98 µM (active).
In the case of `Cc1cc(=O)oc2cc(O)ccc12`, the activity, negative = inhibition was -8.45% [at 25.6 µM].
With `COc1ccc(/C=C(\C#N)C(N)=O)cc1OC`, the activity, negative = inhibition was -6.66% [at 11.4 µM].
Regarding `O=S(=O)(O)c1nc2ccccc2n1Cc1ccccc1`, the “activity, negative = inhibition” value was -3.58%.
Consider `CC(C)(C)CNC(CO)C12CC3CC(CC(C3)C1)C2` (configuration not stated), for which the “activity, negative = inhibition” value is -5.44%.
For `Oc1ccc(Cc2nccc3cc(O)c(O)cc23)cc1O`, the activity, negative = inhibition is -11.6% [at 11.4 µM].
Still for that read-out and setting: under `O=C(Nc1cccc(-c2nc3ncccc3o2)c1)c1sc2cc(Cl)ccc2c1Cl` stands 0.466%.
On to `CCNC(=O)c1ccc(-n2nc(C(F)(F)F)c3c2CCCC3)cc1`, for which the “activity, negative = inhibition” value was -17%.
With `COC(=O)c1ccc(C(=O)OC)c(NC(=S)N2CCN(c3ccccc3)CC2)c1`, the AC50 is 7.94 µM (active).
For `COc1ccc(C(=O)N2CCC[C@@]3(CCN(Cc4ccccc4)C3)C2)cc1`, the AC50 was 10 µM (active).
`C[C@@H](c1ccccc1)N1C(=O)[C@H]2[C@H]3[C@H](O)[C@H](O)C/C(=N/OC[C@@H](O)COCc4ccco4)[C@H]3CC[C@@H]2C1=O`: the AC50 was 3.98 µM (active).
As to `O=C(NC1CCCc2ccccc21)c1ccc(=O)[nH]c1` (configuration not stated), the activity, negative = inhibition is 10.9% [at 2.29 µM].
Same read-out and setting: then `COC(=O)C1CSC(C(=O)OC)N1C(=O)Nc1c(C)cccc1C` (configuration not stated), with -24.2%; and `CC(=O)Nc1ccc(C(=O)NNC(=O)CCc2ccccc2)cc1`, with 4.97%.
As for `Cn1c(C[C@@H](O)c2nc3ccccc3n2C)nc2ccccc21`, the activity, negative = inhibition was -14.4% [at 11.4 µM].
`CCOc1nnc(C)c2c(C)n(-c3ccc(Cl)cc3)nc12`: the “activity, negative = inhibition” value was -23.4%.
Regarding `C[C@@H](N1CCOCC1)[C@@](O)(c1ccccc1)c1ccccn1`, the activity, negative = inhibition is -13% [at 11.4 µM].
For the compound `O=C(NCCc1cccs1)C1CC(c2c(Cl)cccc2Cl)=NO1` (configuration not stated), the activity, negative = inhibition was -24.1% [at 2.29 µM].
As for `CC(O)(P(=O)(O)O)P(=O)(O)O`, the activity, negative = inhibition is -6.71% [at 25.6 µM].
As for `Clc1ccc(-c2cc3ccccc3[nH]2)cc1`, the “activity, negative = inhibition” value is -20.2%.
As for `CCOc1cccc(NC(=O)CSc2nc(C)c3c(c2C#N)CCCC3)c1`, the activity, negative = inhibition was -6.34% [at 11.4 µM].
Consider `COC(=O)C1=C(N)N(c2ccccc2C(F)(F)F)C2=C(C(=O)CCC2)C1c1ccc2c(c1)OCO2` (configuration not stated), for which the AC50 is 0.316 µM (active).
Regarding `Cc1cc(C)n(C(=O)c2cc3ccccc3c(=O)o2)n1`, the “activity, negative = inhibition” value was 3.16%.
